This experiment can be described thus: NCI Yeast Anticancer Drug Screen. Data for the rad50 strain (AID 155).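 Further: 0% = growth of vehicle-only cultures of the same strain.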 The conditions noted are these: S. cerevisiae rad50 strain growth inhibition, hits give high values. The method, then:
Growth inhibition of yeast strains with defined genetic alterations is measured as a screen for potential anti-cancer activity. Selected strains with alterations in DNA damage repair or cell cycle control were exposed to compounds and growth inhibition was measured relative to vehicle treated controls. The strain used in this assay is rad50

Where [1] appears, read: at 5.0 µM (retest, dose inferred, filed as 0.5).
[2] abbreviates: at 50.0 µM (retest, dose inferred, filed as 5.0).

The panel holds about 79,000 compounds, 15% with a hit somewhere; the sample as a whole holds those more often. Unmarked numbers belong to inactive results. Active and inactive are the calls of the source. No stated cut-off is given here; in the data, active means growth inhibition above about 70%; inactive means the rest.

This passage reports growth inhibition results from PubChem BioAssay (NCI).

For `CC12CC(Sc3ccccc3N1)c1ccccc1O2` (configuration not stated), the growth inhibition by setting is: under setting [1], 37%; under setting [2], 54%; (at 50.0 µM) 42.2%.
Take `N#CS/C(Cl)=C(/C(Cl)=C(Cl)Cl)[N+](=O)[O-]`: the growth inhibition reads like this: under setting [1], 5%; under setting [2], 99% (active); (at 50.0 µM) 84.8% (active).
For `CC[N+](CC)(CC)Cc1ccc(C[N+](CC)(CC)CC)cc1`, the growth inhibition is, setting by setting: under setting [1], 8%; under setting [2], -4%; (at 50.0 µM) 16.9%.
Take `CN(C)/C(N)=N\c1nc2ccc(Cl)cc2s1`: the growth inhibition by setting is: under setting [1], -13%; under setting [2], 15%; (at 50.0 µM) 10.9%.
For the compound `CC(=O)Oc1c(Br)cc(Br)cc1Br`, the growth inhibition under setting [1] is 4%, the growth inhibition under setting [2] was -4% and the growth inhibition (at 50.0 µM) was 9.35%.
`C/C(=N\NC(=S)NC(C)(C)C)c1ccccn1`: the growth inhibition under setting [1] is 20%, the growth inhibition under setting [2] is 99% (active) and the growth inhibition (at 50.0 µM) was 77% (active).
Taken in the same sequence, the figures for `Nc1cccc2c1C(=O)c1ccc(Cl)cc1C2=O` were 69%, 81% (active) and 93.7% (active).
In the case of `O=[N+]([O-])/C=C\c1csc2ccccc12`, the growth inhibition under setting [1] was 94% (active), the growth inhibition under setting [2] was 99% (active) and the growth inhibition (at 50.0 µM) was 99.2% (active).
Taken in the same sequence, the figures for `COc1ccc(C(=O)C(c2ccc(OC)cc2)C2(O)C(=O)Nc3c(C)cc(Cl)cc32)cc1` (configuration not stated) were 21%, 21% and -25.1%.
Take `C=CC(=O)NC(C)C`: the growth inhibition under setting [1] is 1%, the growth inhibition under setting [2] is 6% and the growth inhibition (at 50.0 µM) is 74.7% (active).
Taken in the same sequence, the figures for `N#CC1=C(N)OC(c2ccccc2)=C(C#N)C1c1ccccc1` (configuration not stated) were 90% (active), 99% (active) and 99.2% (active).
Consider `CC(=O)OC1SC(C)(C)n2c1nc1ccccc1c2=O` (configuration not stated), for which the growth inhibition reads like this: under setting [1], 1%; under setting [2], 56%; (at 50.0 µM) 44.1%.
In the case of `O=C(O)C(Cc1ccccc1)N=Cc1ccc(O)cc1` (configuration not stated), the growth inhibition under setting [1] was 70% (active), the growth inhibition under setting [2] was 97% (active) and the growth inhibition (at 50.0 µM) is 11.1%.
Take `C1CCC(CC2CCC(NC3=NCCO3)CC2)CC1` (configuration not stated): the growth inhibition by setting is: under setting [1], -23%; under setting [2], 97% (active); (at 50.0 µM) 88.6% (active).
